# Shown are actives, neighbours in structure and some others; about 10% of the full set was active somewhere.
# NIH3T3 tox = NIH 3T3 cell cytotoxicity; NIH 3T3 viability, CellTiter-Glo ATP luminescence, 48-72 h; Potency, µM (doses to about 96.7 µM), for the others: top-dose activity change, negative = cytotoxicity, actives largely listed as inhibitors; actives 4.3% (n = 94,000); AID 1345082; note: nearly all actives have a fitted effect of over 55% in size
#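 Viability of NIH 3T3 cells after 48 or 72 hr compound treatment at 37 °C was assessed by CellTiter-Glo, with luminescence imaged following a 10 min room-temperature step.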
# FLuc inh = Photinus pyralis luciferase inhibition; P08659; purified P. pyralis luciferase, luminescence, biochemical; Potency, µM (highest dose often 115 µM), usual class: inhibitors; actives 2.5% (n = 76,000); note: nearly all actives have a fitted effect of over 65% in size
# Target sequence (P08659 whole entry, looked up): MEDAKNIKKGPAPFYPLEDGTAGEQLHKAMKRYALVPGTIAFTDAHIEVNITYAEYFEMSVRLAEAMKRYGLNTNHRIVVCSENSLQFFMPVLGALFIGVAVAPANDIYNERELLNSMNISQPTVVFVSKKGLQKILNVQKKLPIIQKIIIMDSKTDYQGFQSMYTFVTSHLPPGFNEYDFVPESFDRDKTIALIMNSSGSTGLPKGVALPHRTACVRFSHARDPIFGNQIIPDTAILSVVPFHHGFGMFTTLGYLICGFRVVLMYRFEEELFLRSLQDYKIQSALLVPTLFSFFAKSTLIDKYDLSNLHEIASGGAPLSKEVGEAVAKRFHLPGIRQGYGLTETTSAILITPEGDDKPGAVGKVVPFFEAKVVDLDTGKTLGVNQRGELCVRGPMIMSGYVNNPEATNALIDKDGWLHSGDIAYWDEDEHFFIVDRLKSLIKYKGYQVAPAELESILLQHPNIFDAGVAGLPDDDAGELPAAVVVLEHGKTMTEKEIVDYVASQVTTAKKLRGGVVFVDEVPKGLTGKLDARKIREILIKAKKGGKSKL
#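 Purified 10nM P. pyralis luciferase with 10uM D-luciferin and 10uM ATP in 50mM Tris acetate pH 7.5, 10mM Mg acetate, 0.01% Tween-20, 0.05% BSA. qHTS titration; luminescence read by CCD imager.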
# hNpr1 antagonist = human Npr1 receptor antagonism; P16066; HEK293 hNpr1 GloSensor cGMP, ANP-stimulated luminescence; Potency, µM (series often up to 46.3 µM), for the others: at the highest dose activity change, negative = inhibition, actives largely listed as inhibitors; actives 1.6% (n = 76,000); AID 1347048; calls by dose curve; note: nearly all actives have a fitted effect of over 60% in size
#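 Compound pre-incubated 30 min at room temperature on GloSensor-loaded HEK293 cells stably carrying hNpr1 and the pGS-40F cGMP biosensor. Stimulation uses hNppA at 0.1 nM final; luminescence is taken at baseline and 20 min post-agonist.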
# HEK293 tox = HEK 293 cell cytotoxicity. HEK 293 viability, ATP luminescence (CellTiter-Glo), 48-72 h. Potency, µM (highest dose often 115 µM), inactives show at the highest dose activity change, negative = cytotoxicity, most hits filed as inhibitors. actives 6.6% (n = 94,000); note: nearly all actives have a fitted effect of over 60% in size
#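 Luminescence from cellular ATP, measured with CellTiter-Glo, indicates HEK 293 viability. Cells plated at 250 cells/well are treated with compound for 48 or 72 hr at 37 degree Celsius before reagent addition.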
# GPT2 inhibitor = blocks human glutamate pyruvate transaminase 2; Q8TD30; Recombinant GPT2, coupled pyruvate oxidase/HRP Amplex Red fluorescence; Potency, µM (titrated, usually from 57.7 µM), without a hit: top-dose activity change, negative = inhibition, most hits filed as inhibitors; actives 0.25% (n = 100,000); note: nearly all actives have a fitted effect of over 60% in size
#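 Fluorescence read-out: pyruvate from GPT2 turnover coupled to pyruvate oxidase, HRP and Amplex Red (0.2mM ThPP, 0.2U/mL PO and HRP, 50uM Amplex final). Substrates 250uM a-KG, 2mM L-alanine; enzyme 10ng/uL; 30 min RT.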
# * = called active by the depositor; i = inactive; ? = inconclusive; . = not tested or not shown; [ ] = another dose, or the depositor's remark. Unless noted, calls come from the whole dose curve; as a rule, active = well fitted curve in the direction sought with a large enough effect; inconclusive = small, poorly fitted or top-dose-only effect, or another doubt; inactive = no such curve, though single readings can be large; an effect the other way counts as inactive or inconclusive. % is set by controls: 0 for no effect and ±100 for the full control effect; potency is the fitted concentration of half-maximal effect.
SMILES,NIH3T3 tox,FLuc inh,hNpr1 antagonist,HEK293 tox,GPT2 inhibitor
CCN1C(=O)CCC2(C(=O)NCCN(C)C3CCCCC3)CCCC=C12 (stereo not drawn),?,i,-3%,45µM*,-9%
Cc1ccc(CN2C(=O)[C@@H]3C[C@@H](O)CN3C3(CN(Cc4cccc(F)c4)C3)C2=O)o1,1%[174 µM],i,3%[70.6 µM],i,i
O=C(NC1CCCN(c2cc(-c3ccc(F)cc3)[nH]n2)C1)c1ccccn1 (stereo not drawn),?,?,-3%,?,i
O=C(CCC[C@H]1NC[C@@H]2CC1CN(Cc1ccccc1)C2)NCc1ccc(F)cc1,?,i,3%,?,i
CCS[C@H]1CCN2C(=O)c3cc(-c4ccccc4F)ccc3NC(=O)[C@H]12,?,i,3%[70.6 µM],89µM*,0%[88.5 µM]
CCC(C)NC(=O)c1cc(-c2cccc(F)c2)nc2c1cnn2C (stereo not drawn),?,.,.,89µM*,.
CCOC(=O)CN1C(=O)CN(C(=O)Cc2ccccc2)CCC(OC)c2ccccc21 (stereo not drawn),?,.,.,2%,.
CN1[C@H](C(=O)O)C[C@H](C(=O)NCCCO)[C@@H]1c1ccccc1F,-4%,i,7%,0%,-9%
Cn1ncc2c(C(=O)NCCCc3ccccc3)cc(-c3cccc(F)c3)nc21,-23%,.,.,?,.
Cn1nccc1CN1CCCC2(COc3ccccc3C(=O)N2)C1 (stereo not drawn),8.9µM*,i,?,28µM*,i
CC(C)CNC(=O)Nc1cccc(-c2ccc(N3CCC(C)CC3)nn2)c1,-20%,0.32µM*,7.1µM*,-8%,i
Cc1cccc(-c2cccc(CN3CCC(N[S+](=O)([O-])c4cccc(C(F)(F)F)c4)CC3)c2)c1,11µM*,.,.,?,-12%
O=[S+]([O-])(NCC1CN(Cc2ccc(O)cc2)CC12CN(c1ccccc1)C2)c1ccccc1 (stereo not drawn),18µM*,i,-22%,?,-14%
c1ccc([C@@H]2C[C@@H]3C[C@H](N4CCN(Cc5ccccn5)CC4)C[C@@H]3CO2)cc1,-26%,.,.,?,.
O=C(Cc1ccc(Cl)cc1)N1CCC2(CC1)NC(=O)N(c1ccccc1Cl)N2,40µM*,i,-1%,89µM*,?
COC(=O)CNC(=O)c1nc(-c2c(C)cccc2C)c2ccccn12,-21%,?,0%,?,i
O=C(COc1ccc(F)cc1)Nc1ccc(-c2nnc3n2CCCC3)cc1,0%,i,-3%,10%,i
COc1ccc(Nc2ccnc(N3CCC(NC(=O)c4ccccc4OC)CC3)n2)cc1,?,.,.,50µM*,i
O=C([C@@H]1CCCN1c1nccc(Nc2ccccc2Cl)n1)N1CCC(c2ccccc2)CC1,35µM*,.,.,22µM*,-12%
c1ccc(CN[C@H]2CO[C@H]3[C@@H]2OC[C@@H]3n2cc(CC3CCCCC3)nn2)cc1,35µM*,i,-20%[70.6 µM],?,i
O=C(NCc1ccc(Cl)cc1)c1ccc2nnc(-c3cccc(C(F)(F)F)c3)n2c1,?,.,.,14µM*,i
OCCNc1ncnc2ccc(-c3cccc(O)c3)cc12,?,i,5%,-29%,2%
CN1CCN(c2cc(=O)c3ccnc(-c4ccnn4C)c3o2)CC1,40µM*,i,2%[70.6 µM],-7%[172 µM],1%[88.5 µM]
COc1ccc(CC(=O)NCCNC(=O)c2cccc(-c3ncccc3C#N)c2)cc1,-16%,.,.,2%,-4%
Cc1ccc(S(=O)(=O)N2CC(c3nc(-c4ccncc4)no3)C2)cc1,-18%,i,-22%,?,-9%
SMILES,NIH3T3 tox,FLuc inh,hNpr1 antagonist,HEK293 tox,GPT2 inhibitor
Cc1ccc(-c2cnc([C@@H]3COCCN3C(C)C)[nH]2)cc1,?,i,3%[70.6 µM],112µM*,4%[88.5 µM]
CNC(=O)c1cc(-c2ccc(CO)cc2)cc2c1OCCN2Cc1cccnc1,45µM*,i,10%[70.6 µM],-3%[172 µM],-1%[88.5 µM]
CN(C(=O)c1cnc2n1CCN(CCc1ccccc1)CC2)c1ccccc1,?,i,-2%[70.6 µM],?,-7%[88.5 µM]
O=C(NC1CCCN(c2cc(-c3ccccc3)[nH]n2)C1)c1ccc2cc[nH]c2c1 (stereo not drawn),?,14µM*,?,?,?
CCc1nc2c(c(-c3ccc(OC)cc3)n1)CCN(Cc1cccc3ccccc13)CC2,?,.,.,?,-5%
O[C@@H]1C[C@@H](c2nc(-c3ccc4c(c3)OCO4)no2)N(Cc2ccncc2)C1,?,?,?,89µM*,i
O=C(NC1CCCC1)N1CCc2nc(C3CC3)nc(-c3ccc(Cl)cc3)c2C1,?,.,.,?,i
COc1ccc(C(=O)N2CCCC(c3nc(-c4ccccc4)no3)CCNC(=O)CC2)cc1F (stereo not drawn),?,?,3%,?,-6%
COC(=O)[C@@H]1Cc2nc[nH]c2CN1Cc1ccc(OC)c2ccccc12,?,i,-4%[70.6 µM],?,-27%[88.5 µM]
O=C(NCc1ccc(F)cc1)c1cc(-c2ccccc2)c2nncn2n1,-11%,.,.,i,-17%
O=C(Nc1ccccc1Cl)C1CN(C2CCCC2)C(=O)N1 (stereo not drawn),-25%[138 µM],.,.,-23%[172 µM],5%[88.5 µM]
COC(=O)[C@@H]1Cc2c([nH]c3ccccc23)[C@H]2C[C@@H](NCCO)C[C@@H](c3ccccc3F)N21,28µM*,i,-15%[70.6 µM],40µM*,1%[88.5 µM]
O=C(Nc1ccccc1)[C@@H]1C[C@@H](c2cccc(C(F)(F)F)c2)N(CC2CCOCC2)C1,?,i,?,56µM*,?
OC[C@@H]1CN(Cc2cccc(F)c2)C[C@H]1c1nc(-c2ccncc2)no1,-17%,i,-23%,45µM*,-2%
O=C(CNC(=O)c1ccc(-c2cccc(C(F)(F)F)c2)cc1)NCc1ccc(F)cc1,?,.,.,?,1%
Cc1ccc(-c2c(C(=O)NCC(C)C)nc3sccn23)cc1,?,.,.,?,-16%
O=S(=O)(NCCc1noc(-c2ccccc2)n1)c1ccc(Cl)cc1,28µM*,i,?,40µM*,-14%
